According to PubChem BioAssay AID1813 (Broad Institute, 2009):
Out of some 300,000 compounds screened, about 2,500 (0.83%) were called active. Rule as the data show it: active = inhibition above about 60%; inconclusive = no clear call, values can overlap the other calls; inactive = below that. The full list was thinned out, with actives kept by preference.

Assay: 5' untranslated region of α-synuclein, MLPCN primary screen (AID 1813);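 also: H4 neuroglioblastoma cells stably carrying SNCA 5'UTR luciferase fusion; 0% = DMSO wells and 100% = positive control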
Conditions: alpha-synuclein 5'UTR reporter, inhibitor activity; hits give high values; tested at 7.5 µM
In the case of `CCOc1cc(/C=N/NC(=O)CN2CCCCC2)ccc1O`, the inhibition is reported as 1.96% (inactive). For `Cc1ccc(/C=C2\SC(=S)N(CCC(=O)Nc3ccc(O)cc3)C2=O)cc1`, the inhibition was 0.184% (inactive). In the case of `c1c2c(cc3sc(N4CCCCC4)nc13)OCCO2`, the inhibition is reported as 107% (active). In the case of `Cc1ccc(CN2CCNC(=O)C2CC(=O)NCc2csc(C(C)C)n2)cc1` (configuration not stated), the inhibition is reported as 9.72% (inactive). With `CNc1ccc(SC#N)cc1` the inhibition was 1.02% (inactive). In the case of `Cc1ccccc1NC(=O)CCNS(=O)(=O)c1ccc2[nH]c(=O)oc2c1`, the inhibition is reported as 6.01% (inactive). With `CCOC(=O)c1c(NC(=O)c2ccc(S(=O)(=O)N(C)CC3CCCO3)cc2)sc2c1CC(C)(C)NC2(C)C` (configuration not stated) the inhibition was 0.581% (inactive). In the case of `Cc1nnc(N/N=C/C2CC=CCC2)[nH]c1=O` (configuration not stated), the inhibition is reported as -14.7% (inactive). In the case of `COc1ccc(S(=O)(=O)N2CCC(C(=O)NCCC(=O)NCc3cccc(OC)c3)CC2)cc1`, the inhibition is reported as 11.4% (inactive). For `Cc1ccc(S(=O)(=O)CCC(=O)Nc2nnc(CC(C)C)s2)cc1`, the inhibition was -17% (inactive). For `CC(=O)c1ccc(NC(=O)CCc2nnc3ccc(NCc4ccco4)nn23)cc1`, the inhibition was -95.3% (inactive). With `CCOC(=O)c1cnc(-n2nc(C)cc2C)nc1NNc1cc(C)nc(-c2ccccc2)n1` the inhibition was 105% (active). In the case of `COc1ccccc1OC(C)C(=O)Nc1ccc(S(=O)(=O)Nc2nccs2)cc1` (configuration not stated), the inhibition is reported as 8.93% (inactive). For `CN(CC(=O)NCc1cccnc1)S(=O)(=O)c1cc(Cl)ccc1Cl`, the inhibition was 5.11% (inactive). For `O=C(Cc1ccc(-n2c(=O)c3sccc3n(Cc3ccc(F)cc3)c2=O)cc1)NCc1ccco1`, the inhibition was 11.3% (inactive). In the case of `CCOc1ccc2c(c1)c(=O)c(S(=O)(=O)c1ccc(C)cc1)cn2CC`, the inhibition is reported as 13% (inactive). With `COc1ccc(CCNC(=O)CN(C)S(=O)(=O)c2ccc3nc(C)sc3c2)cc1OC` the inhibition was -0.864% (inactive). For `Cc1ccc(NC(=O)COc2ccc(/C=C3/NC(=O)NC3=O)cc2)cc1`, the inhibition was 1.96% (inactive). For `COCCN1C(=O)C(=O)/C(=C(/O)c2ccc(S(=O)(=O)N3CCOCC3)cc2)C1c1ccc(OC)c(OC)c1` (configuration not stated), the inhibition was 0.0342% (inactive). For `CNC(=O)C(=O)N/N=C/c1ccccn1`, the inhibition was 10.9% (inactive). With `Nc1ccc2nn(-c3ccc(Cl)cc3)nc2c1` the inhibition was -27.3% (inactive). With `COc1ccc2[nH]c3nc(SCC(=O)NC4CC4)nnc3c2c1` the inhibition was -39.5% (inactive). With `CCn1c(-c2cccnc2Cl)nc2cc(C)c(C)cc21` the inhibition was 24.4% (inactive). With `CC(=O)NN1C(=O)c2ccccc2NC1c1ccccc1` (configuration not stated) the inhibition was 19.3% (inactive). In the case of `Cc1ccc2nc(-c3ccncc3)cc(C(=O)Nc3ccc(OC(F)F)cc3)c2c1`, the inhibition is reported as 67.6% (active). For `CC1CCCCN1S(=O)(=O)c1ccc(C(=O)Nc2nnc(-c3cccs3)o2)cc1` (configuration not stated), the inhibition was 89.9% (active). With `COCCCn1c(SCC(=O)NC2CCCC2)nnc1-c1ccccc1` the inhibition was 4.11% (inactive). With `Cc1ccccc1-c1ccc(Nc2ccc(C(=O)N3CCOCC3)cc2)nn1` the inhibition was 10.1% (inactive). With `OCCN1CCN(c2nnc(-c3ccccc3)c3ccccc23)CC1` the inhibition was 18.9% (inactive). In the case of `CCc1cc(-c2nnc(SCC(=O)NC3CC3)n2C)cs1`, the inhibition is reported as -4.18% (inactive). In the case of `Brc1ccc2c(c1)[C@H]1OCC[C@H]1[C@@H](c1cccs1)N2`, the inhibition is reported as 72.2% (active). For `Cc1c(NC(=O)c2c([N+](=O)[O-])cnn2C)c(=O)n(-c2ccccc2)n1C`, the inhibition was 3.28% (inactive). For `Cc1oc2c(F)c(F)c(F)c(F)c2c1S(=O)(=O)Nc1cccc(C(F)(F)F)c1`, the inhibition was 17.3% (inactive). With `CCOC(=O)CSC1=C(C#N)C(c2sccc2C)CC(=O)N1` (configuration not stated) the inhibition was 75% (active). With `Brc1ccc2nc(N3CCCC3)sc2c1` the inhibition was -105% (inactive). For `FC(F)(F)c1cnc(Oc2ccccc2-c2nnc(-c3ccc(Cl)cc3)o2)c(Cl)c1`, the inhibition was -1.16% (inactive). With `O=[n+]1c2c(n([O-])c3cc(Br)ccc31)CCC2` the inhibition was 10.3% (inactive). In the case of `CCn1nc(C)c(NC(=O)/C=C/c2ccc(OC)c(COc3ccc(Br)cc3)c2)c1C`, the inhibition is reported as 61.8% (active). In the case of `COC(=O)c1c(NC(=O)COc2ccc(Cl)cc2Cl)sc2c1CC(C)(C)NC2(C)C`, the inhibition is reported as 102% (active). In the case of `Cc1cc(C(F)F)nn1CC(=O)NC1CCCCCC1`, the inhibition is reported as -7.74% (inactive). For `O=c1[nH]c(NCCO)nnc1Cc1ccc(Cl)cc1`, the inhibition was 6.74% (inactive). With `O=C(O)c1cc2c(cc1NC(=O)c1c(F)cccc1Cl)OCCCO2` the inhibition was 23.8% (inactive). With `COc1ccc(N2CCN(C(=O)[C@@H](NC(=O)c3cc(OC)cc(OC)c3)C(C)C)CC2)cc1` the inhibition was 5.14% (inactive). For `CCOc1ccc(C(C(=O)NC2CCCC2)N(C(=O)c2snc(C(N)=O)c2N)C2CCCC2)cc1` (configuration not stated), the inhibition was 1.96% (inactive). With `CCCC[C@@H]1CN=C(N)N1CCc1cccc(F)c1` the inhibition was -1.65% (inactive). In the case of `O=C(CN1C(=O)C2C3C=CC(C3)C2C1=O)Nc1nc(-c2ccccn2)cs1` (configuration not stated), the inhibition is reported as 82.4% (active). For `CC(C)(C)c1ccc(Oc2ccc(N)cc2)cc1`, the inhibition was 112% (active). With `CCCCn1c(=O)c(C(C)=O)c(O)c2ccccc21` the inhibition was -6.66% (inactive). In the case of `C=CCc1cccc2cc(C(=O)Nc3ccc(NC(C)=O)cc3)c(=O)oc12`, the inhibition is reported as -30.5% (inactive). In the case of `CC12CN3CCN(CC(C3)/C1=N\NC(=O)c1ccccc1N)C2`, the inhibition is reported as -83.3% (inactive). In the case of `CC(=O)Nc1nc2ccccc2n1Cc1ccc(C)cc1`, the inhibition is reported as 48.2% (inactive). In the case of `CC(C)CN(C(=O)c1ccc2c(c1)OCO2)C1CCS(=O)(=O)C1` (configuration not stated), the inhibition is reported as -8.68% (inactive). With `COc1cccc(/C=N/Nc2ncc(C(F)(F)F)cc2Cl)c1O` the inhibition was 76.7% (active). With `COc1ccc2c(C(=O)c3ccc(C)cc3)n(CCC(N)=O)[n+]([O-])c2c1` the inhibition was -21.1% (inactive). With `O=C(Nc1ccc(NC(=O)c2ccccc2F)cc1)c1ccccc1F` the inhibition was -42.3% (inactive). For `COc1cc2c(cc1OC)/C(=C/C(=O)c1ccc(NC(C)=O)cc1)NCC2`, the inhibition was 22.9% (inactive). In the case of `O=C(NCC(=O)N(c1ccccc1)C(C(=O)NCC1CCCO1)c1ccccc1)c1cccs1` (configuration not stated), the inhibition is reported as 15.4% (inactive). For `NC(=O)C1CCN(Cc2nc3c(Br)cc(Br)cc3c(=O)[nH]2)CC1`, the inhibition was 31.8% (inactive). With `COc1ccccc1C1C2=C(COC2=O)Nc2cc3c(cc21)OCO3` (configuration not stated) the inhibition was 98.1% (active). With `COc1ccc(C(=O)NCC2CCCN2S(=O)(=O)c2cccs2)cc1OC` (configuration not stated) the inhibition was 19.5% (inactive). In the case of `O=C(c1ccc(F)cc1)N1CCC(n2nnc3ccccc32)CC1`, the inhibition is reported as 6.11% (inactive). In the case of `CCN1CCN(C(c2cccnc2)c2cc(Cl)c3cccnc3c2O)CC1` (configuration not stated), the inhibition is reported as -29.1% (inactive). With `Cc1ccc(OCC(=O)Nc2ccccc2Sc2ccc(Cl)cc2)c([N+](=O)[O-])n1` the inhibition was 4.28% (inactive). In the case of `Cc1ccc(C(C)C)c(OCc2nnc(SCC(=O)Nc3nccs3)n2C)c1`, the inhibition is reported as -2.72% (inactive). With `Cc1ccccc1NCC(=O)N/N=C\c1ccc([N+](=O)[O-])s1` the inhibition was -43.2% (inactive). In the case of `CCOc1ccc(C2C(C(=O)NC)=C(C)Nc3nc4ccccc4n32)cc1OC` (configuration not stated), the inhibition is reported as 10.1% (inactive). In the case of `Cc1ccc(CNC(=O)c2ccc3c(c2)S(=O)(=O)c2ccccc2C3=O)cc1`, the inhibition is reported as 5.46% (inactive). For `Cc1ccc(S(=O)(=O)N/N=C(\c2ccccc2)C2CC2)cc1`, the inhibition was -11.6% (inactive). With `Cc1onc(-c2ccccc2Cl)c1C(=O)OCC(=O)c1ccccc1` the inhibition was 12.5% (inactive). With `Cc1ccc(CNC(=O)CCNS(=O)(=O)c2cccc3nonc23)cc1` the inhibition was 9.75% (inactive). With `O=C(c1ccc(OC2CCN(Cc3ccccn3)CC2)cc1)N1CCCCCC1` the inhibition was 3.78% (inactive). In the case of `CN1CCN(CCCNC(=O)c2ccc(/C=C3\Oc4ccccc4N(Cc4ccc(Cl)cc4)C3=O)cc2)CC1`, the inhibition is reported as 96.5% (active). With `O=C(NN1C(=O)C2C(C1=O)C1C=CC2C12CC2)c1ccccc1Cl` (configuration not stated) the inhibition was 12.2% (inactive). For `CCNC(=S)N1CCC(c2nc3cc(C)c(C)cc3[nH]2)CC1`, the inhibition was -15.5% (inactive). In the case of `CSc1nc(-c2ccccc2)nc(C(Cl)Cl)n1`, the inhibition is reported as 114% (active). In the case of `Cc1ccc(-c2cc(=O)c3ccc(F)cc3[nH]2)cc1`, the inhibition is reported as -68.9% (inactive). For `COc1cccc(C(=O)n2ccc(-c3cccs3)n2)c1`, the inhibition was 2.56% (inactive). With `COc1ccc(Nc2ccc([N+](=O)[O-])cn2)cn1` the inhibition was 8.18% (inactive). With `Cc1c(Cl)c([N+](=O)[O-])nn1Cc1ccc(C(=O)N/N=C\c2cc(Cl)ccc2O)o1` the inhibition was 81.2% (active). For `COc1ccc(-c2cn3ccsc3n2)cc1`, the inhibition was -105% (inactive). With `C=CCn1c(C)cc(C2=NNC(=NCC)SC2)c1C` the inhibition was 105% (active). With `COc1ccc(C/C(C)=N/NC(=O)c2ccncc2)cc1` the inhibition was 6.51% (inactive). In the case of `Cc1nc2cccnc2nc1C`, the inhibition is reported as -3.08% (inactive). In the case of `COc1cccc(/C=N/NC(=O)c2[nH]nc3c2CCc2ccccc2-3)c1O`, the inhibition is reported as 76.4% (active). In the case of `COc1ccc(/C=C/c2noc(-c3ccccc3OC(C)=O)n2)cc1`, the inhibition is reported as -34.8% (inactive). With `S=c1[nH]c(-c2cccs2)cn1-c1ccccc1` the inhibition was -60.3% (inactive). In the case of `COc1ccc(CCNC(=O)c2c(C)nn(-c3ccccc3)c2Cl)cc1`, the inhibition is reported as 14.8% (inactive). For `O=C(O)C1CCN(C(=O)c2cc(F)cc3c2OCOC3)CC1`, the inhibition was 19.4% (inactive). In the case of `Oc1ccc(/C=N/Nc2ccc(C(F)(F)F)cn2)cc1O`, the inhibition is reported as -195% (inactive). With `Cc1cc(NC(=O)CN2CCCC(C)C2)n(-c2nc3ccccc3s2)n1` (configuration not stated) the inhibition was 27.7% (inactive). In the case of `Cc1ccc(C(=O)NCCNC(=O)c2cnccn2)cc1`, the inhibition is reported as -3.06% (inactive). For `COc1ccc2sc(N(CCCN(C)C)C(=O)c3ccc(S(=O)(=O)N(C)C4CCCCC4)cc3)nc2c1`, the inhibition was -20% (inactive). For `CCN(CC)CCN(C(=O)c1ccc(S(=O)(=O)N2CCOCC2)cc1)c1nc2cc3c(cc2s1)OCCO3`, the inhibition was -15.5% (inactive). In the case of `O=C(NCCN1C(=O)C2C3C=CC(C3)C2C1=O)Nc1ccccn1` (configuration not stated), the inhibition is reported as -5.4% (inactive). For `C=CCOc1ccc(/C=C2\SC(=S)N(CCC(=O)O)C2=O)cc1`, the inhibition was 80% (active). In the case of `COc1cc(N=Cc2c(O)[nH]c3ccccc23)cc(OC)c1OC`, the inhibition is reported as 81% (active). With `Oc1ccc(Br)cc1/C=N/Nc1ccccn1` the inhibition was 66.4% (active).
